This is an account of results in PubChem BioAssay (EPA / NIEHS).

The structures appear in SMILES notation. Values joined by “and” are separate entries in the source; they are usually repeats but may differ in a detail not shown here. Equal values may be shown once. Inconclusive results are not listed. Some structures have more than one record in an assay (separate samples or runs), and their calls can disagree. Active and inactive are the calls of the source. How the source made its calls, unless noted: active means hit-call score of the fitted dose curve at least 0.9, where 1 is the maximum; inactive means score below 0.9.

Read-out in assay [1]: Monocyte Chemoattractant Protein-1 (MCP1), CCL2 (gene 6347)
In words: BSK_SAg_MCP1: BioMAP Diversity Plus: SAg Assay for Monocyte Chemoattractant Protein-1 (MCP1) Biomarker Activity (AID 2283090). As to conditions: primary human HUVEC with PBMC; actives raise or lower the signal. In short, it runs like this: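 MCP-1 levels in the endothelial–PBMC SAg co-culture were quantified by ELISA at 24 h post-dosing; both increases and decreases versus DMSO scored. Cytotoxicity monitored by SRB total protein in parallel cultures.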

Read-out in assay [2]: E-selectin (Homo sapiens) (UniProt P16581)
In words: BSK_SAg_Eselectin: BioMAP Diversity Plus: SAg Assay for Eselectin Biomarker Activity (AID 2283091). As to conditions: primary human HUVEC with PBMC; actives raise or lower the signal. In short, it runs like this: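 Co-culture: HUVEC + PBMC. Dose compound; 24 h. ELISA for E-selectin. Bidirectional fit vs DMSO.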

A short description of assay [3]: BSK_SAg_PBMCCytotoxicity: PBMC Cytotoxicity Assessment in the BioMAP Diversity Plus: SAg Assay (AID 2283093).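 Further: PBMC viability measured as Alamar Blue reduction fluorescence at 546/580 nm; fitted both ways against DMSO so a hit may be loss or gain of signal.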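 On AC50: PBMC superantigen activated with SEB plus TSST-1 one hour after compound addition.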 The settings on record: primary human HUVEC with PBMC. In short, it runs like this: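 HUVEC/PBMC co-culture; PBMC exposed to chemical 1 h before SEB and TSST-1 activation (20 ng/mL each), incubated 90 h, then Alamar Blue 6 h, fluorescence 546/580 nm. Bidirectional fit versus DMSO baseline.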

Read-out in assay [4]: Interleukin-8 (IL8), CXCL8 (gene 3576)
The experiment in a line: BSK_SAg_IL8: BioMAP Diversity Plus: SAg Assay for Interleukin-8 (IL8) Biomarker Activity (AID 2283094). The settings on record: primary human HUVEC with PBMC; actives raise or lower the signal. An outline of the steps: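 In this co-culture of human umbilical vein endothelium with peripheral blood mononuclear cells, IL-8 is assayed by ELISA at 24 h. DMSO serves as baseline for bidirectional curve fitting.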

Assay [5] is described as follows: BSK_SAg_Proliferation: Cell Proliferation Assessment in the BioMAP Diversity Plus: SAg Assay (AID 2283095).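 Further: relative cell number as total protein by SRB absorbance in sub-confluent culture.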 The settings on record: primary human HUVEC with PBMC. An outline of the steps:
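Readout is SRB-stained protein (560 nm) in a primary human HUVEC and PBMC co-culture; sub-confluent cultures are read at 96 h. Activity is fitted bidirectionally using DMSO as baseline.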

The nature of assay [6]: BSK_SAg_SRB: Viability Assessment in the BioMAP Diversity Plus: SAg Assay (AID 2283096).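 Further: cells read one day after compound addition; hits may be either gain or loss of signal compared with DMSO.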 The settings on record: primary human HUVEC with PBMC. An outline of the steps: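 Human umbilical vein endothelial cells co-cultured with PBMC, read 24 h after compound dosing. Total protein measured by sulforhodamine B staining (0.1% SRB after 10% TCA fixation, absorbance 560 nm); bidirectional fit versus DMSO baseline.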

Read-out in assay [7]: Monokine induced gamma interferon (MIG), CXCL9 (gene 4283)
The experiment in a line: BSK_SAg_MIG: BioMAP Diversity Plus: SAg Assay for Monokine induced gamma interferon (MIG) Biomarker Activity (AID 2283092). As to conditions: primary human HUVEC with PBMC; actives raise or lower the signal. An outline of the steps:
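Values reflect bidirectional fitting of ELISA-measured MIG against DMSO vehicle, taken 24 h after dosing of a co-culture of human umbilical vein endothelial cells and peripheral blood mononuclear cells.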

Assay [8] deals with human Caspase 5 (CASP5), CASP5 (gene 838) (UniProt P51878). The experiment in a line: NVS_ENZ_hCASP5: NovaScreen (NVS) Enzymatic Assay for human Caspase 5 (CASP5) (AID 2283137; active means hit-call score of the fitted dose curve at least 0.9, where 1 is the maximum). In short, it runs like this:
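Cell-free protease assay with bacterially expressed CASP5 and a fluorescent substrate, measured at 2 h. Values fitted relative to DMSO as baseline, from concentration-response series topping at 50 uM.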

Assay [9] deals with human Beta-secretase (BACE), BACE1 (gene 23621) (UniProt P56817). In words: NVS_ENZ_hBACE: NovaScreen (NVS) Enzymatic Assay for human Beta-secretase (BACE) (AID 2283140; active means hit-call score of the fitted dose curve at least 0.9, where 1 is the maximum;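 further: hits are inhibitors that reduce fluorescent substrate signal versus DMSO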). An outline of the steps: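 Recombinant BACE1 (SF9 extract) incubated with compound and fluorescent substrate, 1 h. Plates carried positive and DMSO negative controls. Initial single dose 25 uM, duplicate; confirmation by concentration series.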
Chain of human Beta-secretase (BACE), BACE1 (gene 23621) (P56817 whole entry, looked up): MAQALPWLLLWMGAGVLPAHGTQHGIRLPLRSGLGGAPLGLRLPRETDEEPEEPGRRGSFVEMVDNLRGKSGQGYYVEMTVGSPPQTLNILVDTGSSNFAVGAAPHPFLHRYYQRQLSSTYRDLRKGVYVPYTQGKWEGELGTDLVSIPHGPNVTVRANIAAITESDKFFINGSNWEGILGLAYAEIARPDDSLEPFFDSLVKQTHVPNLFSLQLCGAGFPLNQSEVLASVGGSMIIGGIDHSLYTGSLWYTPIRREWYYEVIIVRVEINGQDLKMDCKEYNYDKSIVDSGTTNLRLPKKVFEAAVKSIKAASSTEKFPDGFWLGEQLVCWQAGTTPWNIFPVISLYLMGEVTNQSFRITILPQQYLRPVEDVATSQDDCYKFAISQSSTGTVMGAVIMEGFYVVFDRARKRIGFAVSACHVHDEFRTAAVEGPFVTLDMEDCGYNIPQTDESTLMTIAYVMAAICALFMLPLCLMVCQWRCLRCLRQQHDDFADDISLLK

The target of assay [10] is human Ephrin type-A Receptor 1 (EphA1), EPHA1 (gene 2041) (UniProt P21709). In words: NVS_ENZ_hEphA1: NovaScreen (NVS) Enzymatic Assay for human Ephrin type-A Receptor 1 (EphA1) (AID 2283158; active means hit-call score of the fitted dose curve at least 0.9, where 1 is the maximum;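 further: activity is signal loss versus DMSO meaning EphA1 kinase inhibition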). In short, it runs like this: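 Chemicals first tested in duplicate at 25 uM against recombinant EphA1 with a fluorescent substrate; those passing threshold went to singleton dose-response topping at 50 uM. Activity read 1 h later as mobility-shift fluorescence, loss of signal relative to DMSO.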
Chain of human Ephrin type-A Receptor 1 (EphA1), EPHA1 (gene 2041) (P21709 whole entry, looked up): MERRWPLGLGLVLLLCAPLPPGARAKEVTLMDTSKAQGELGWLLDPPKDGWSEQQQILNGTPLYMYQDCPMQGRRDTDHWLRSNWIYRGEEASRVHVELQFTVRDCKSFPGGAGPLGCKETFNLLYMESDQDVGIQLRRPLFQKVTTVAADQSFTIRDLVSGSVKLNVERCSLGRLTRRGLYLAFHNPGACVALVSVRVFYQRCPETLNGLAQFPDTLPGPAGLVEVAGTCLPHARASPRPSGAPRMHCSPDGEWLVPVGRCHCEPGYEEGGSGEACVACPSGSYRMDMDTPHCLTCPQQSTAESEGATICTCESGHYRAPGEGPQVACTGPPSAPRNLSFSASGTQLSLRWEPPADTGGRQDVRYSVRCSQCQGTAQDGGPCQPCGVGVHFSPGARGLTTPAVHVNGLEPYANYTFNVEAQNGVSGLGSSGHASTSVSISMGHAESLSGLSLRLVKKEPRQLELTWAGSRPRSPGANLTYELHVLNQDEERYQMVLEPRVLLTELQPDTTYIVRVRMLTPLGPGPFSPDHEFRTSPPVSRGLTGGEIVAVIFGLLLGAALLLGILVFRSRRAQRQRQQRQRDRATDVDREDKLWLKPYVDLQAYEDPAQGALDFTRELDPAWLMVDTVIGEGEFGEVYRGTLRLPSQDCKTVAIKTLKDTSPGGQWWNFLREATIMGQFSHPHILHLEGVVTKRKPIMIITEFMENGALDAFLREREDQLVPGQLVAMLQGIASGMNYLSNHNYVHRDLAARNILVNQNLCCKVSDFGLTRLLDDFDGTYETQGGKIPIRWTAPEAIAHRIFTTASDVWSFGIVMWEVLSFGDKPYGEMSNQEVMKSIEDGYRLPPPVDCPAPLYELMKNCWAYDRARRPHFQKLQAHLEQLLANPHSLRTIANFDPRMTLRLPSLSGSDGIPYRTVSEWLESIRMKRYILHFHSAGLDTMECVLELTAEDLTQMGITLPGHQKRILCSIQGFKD

Assay [11] deals with Cytochrome P450 3A4 (Homo sapiens) (UniProt P08684). In words: NVS_ADME_hCYP3A4: NovaScreen (NVS) CYP450-related Enzyme Activity (ADME) Assay for human CYP3A4 (AID 2283110; active means hit-call score of the fitted dose curve at least 0.9, where 1 is the maximum). In short, it runs like this: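 Cell-free recombinant enzyme expressed in insect cells; fluorescent substrate turnover read after 0.33 h, acetonitrile as negative control. Primary screen in duplicate at 10 uM, actives then tested in concentration series.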
Chain of Cytochrome P450 3A4 (Homo sapiens) (P08684 whole entry, looked up): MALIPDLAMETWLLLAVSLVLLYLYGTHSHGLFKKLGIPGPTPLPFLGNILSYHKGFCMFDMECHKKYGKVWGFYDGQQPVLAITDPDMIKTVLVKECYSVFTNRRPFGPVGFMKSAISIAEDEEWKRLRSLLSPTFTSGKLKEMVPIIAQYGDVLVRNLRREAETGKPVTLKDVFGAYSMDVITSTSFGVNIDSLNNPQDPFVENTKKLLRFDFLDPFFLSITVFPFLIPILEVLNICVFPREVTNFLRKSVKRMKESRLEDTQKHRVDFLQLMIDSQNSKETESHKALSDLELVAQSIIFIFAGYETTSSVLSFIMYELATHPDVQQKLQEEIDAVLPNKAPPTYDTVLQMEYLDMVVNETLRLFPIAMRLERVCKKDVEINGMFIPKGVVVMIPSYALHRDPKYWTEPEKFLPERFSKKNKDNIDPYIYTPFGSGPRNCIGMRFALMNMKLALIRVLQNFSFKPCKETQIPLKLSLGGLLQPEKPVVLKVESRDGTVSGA

Chain of E-selectin (Homo sapiens) (P16581 whole entry, looked up): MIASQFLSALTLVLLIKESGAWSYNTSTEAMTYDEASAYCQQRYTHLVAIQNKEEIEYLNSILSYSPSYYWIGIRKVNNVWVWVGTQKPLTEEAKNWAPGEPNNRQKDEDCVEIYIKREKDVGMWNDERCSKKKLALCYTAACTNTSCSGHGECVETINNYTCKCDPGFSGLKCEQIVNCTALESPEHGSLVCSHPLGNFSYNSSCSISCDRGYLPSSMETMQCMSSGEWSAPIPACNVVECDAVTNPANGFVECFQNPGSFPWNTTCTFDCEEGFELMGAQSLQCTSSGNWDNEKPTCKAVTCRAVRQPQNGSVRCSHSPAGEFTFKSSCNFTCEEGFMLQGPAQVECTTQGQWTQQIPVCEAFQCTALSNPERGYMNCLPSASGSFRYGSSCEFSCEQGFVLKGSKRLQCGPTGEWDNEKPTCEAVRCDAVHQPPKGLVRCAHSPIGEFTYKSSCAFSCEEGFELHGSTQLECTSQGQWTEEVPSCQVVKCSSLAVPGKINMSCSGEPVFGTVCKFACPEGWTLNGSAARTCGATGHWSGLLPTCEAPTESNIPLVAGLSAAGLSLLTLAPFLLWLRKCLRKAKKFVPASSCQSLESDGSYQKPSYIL
Chain of human Caspase 5 (CASP5), CASP5 (gene 838) (P51878 whole entry, looked up): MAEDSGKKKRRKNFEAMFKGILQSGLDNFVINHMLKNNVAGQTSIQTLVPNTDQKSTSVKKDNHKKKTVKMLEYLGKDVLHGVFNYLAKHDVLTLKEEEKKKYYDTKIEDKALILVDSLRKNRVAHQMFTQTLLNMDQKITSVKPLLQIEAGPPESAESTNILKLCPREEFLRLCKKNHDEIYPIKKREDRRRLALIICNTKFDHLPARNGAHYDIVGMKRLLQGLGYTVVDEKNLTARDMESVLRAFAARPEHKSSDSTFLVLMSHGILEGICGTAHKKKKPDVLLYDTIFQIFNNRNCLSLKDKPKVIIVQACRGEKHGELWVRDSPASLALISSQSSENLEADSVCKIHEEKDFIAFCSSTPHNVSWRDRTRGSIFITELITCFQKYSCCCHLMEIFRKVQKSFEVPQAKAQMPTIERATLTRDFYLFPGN

As to `CCCCCCCO`, the result in assay [1], in assay [2], in [3], in assay [4], in [5] and in [6] was inactive.

Take `c1ccc(Nc2cccc3ccccc23)cc1`: the half-maximal activity concentration (AC50) is 29.4 µM (active) and 30.4 µM (active) in assay [1]; 31.8 µM (active) and 33.5 µM (active) in assay [2]; 34.3 µM (active) and 36.9 µM (active) in [3]; 31.1 µM (active) and 30.7 µM (active) in assay [4]; 31.3 µM (active) and 30.4 µM (active) in assay [5]; 28.7 µM (active) and 30.3 µM (active) in [6]. In [7], the result was inactive.

As to `CCCCCCCCCCCC(=O)N(C)CC(=O)O`, the result in assay [1], in assay [2], in [3], in [4], in assay [5] and in assay [6] was inactive.

`CCCC(C)C(=O)OCC` (stereo not drawn): the outcome in [2], in assay [7], in assay [3], in assay [4], in [5] and in assay [6] was inactive.

For `O=C1CCCCCCCCCCC1`, the result in [2], in assay [3], in assay [4], in assay [5] and in [6] was inactive.

In the case of `O=C(Cl)c1c(Cl)c(Cl)c(C(=O)Cl)c(Cl)c1Cl`, the outcome in assay [2], in assay [7], in [3], in assay [4], in [5] and in [6] was inactive.

As to `CCCCCCC=O`, the outcome in [2], in assay [7], in assay [3], in assay [4], in assay [5] and in [6] was inactive.

Take `COc1ccc(C(=O)/C(Br)=C\C(=O)O)cc1`: the AC50 in [1] is 20 µM (active); in assay [2], 7.92 µM (active) and 7.11 µM (active); in assay [3], 12 µM (active) and 7.54 µM (active); in assay [4], 3.97 µM (active); in assay [5], 6.87 µM (active) and 2.13 µM (active); in assay [6], 25.9 µM (active) and 31.6 µM (active). The values for the AC50 in assay [8] and in assay [9] were 18.5 µM (active) and 39.1 µM (active), respectively. In addition, the outcome in assay [4] was inactive.

For `CCCCCCOC(=O)CCCCC(=O)OCCCCCC`, the outcome in assay [1], in assay [2], in assay [3], in [4], in [5] and in [6] was inactive.

For the compound `C=CC(=O)OCCCCCCOC(=O)C=C`, the AC50 in assay [2] is 5.55 µM (active); in [7], 7.05 µM (active); in assay [3], 3.97 µM (active); in [4], 0.714 µM (active); in assay [5], 0.89 µM (active); in [6], 20 µM (active).

`C=C(C)C(=O)OCCCCCCCCCCCC`: the result in assay [2], in assay [3], in assay [4], in assay [5] and in assay [6] was inactive.

Regarding `CC=C(C)C(C)=O`, the outcome in [1], in assay [2], in [3], in assay [4], in [5] and in assay [6] was inactive. In addition, in assay [10], the compound was classed as inactive.

For the compound `CC/C=C\C/C=C\C/C=C\CCCCCCCC(=O)OC`, the AC50 is 13 µM (active) in [2]; 20 µM (active) in assay [3]; 20 µM (active) in assay [4]; 6.5 µM (active) in [5]; 29 µM (active) in assay [6].

Regarding `CC1=C(O)C(=O)C(C)O1` (stereo not drawn), the outcome in assay [11] and in [10] was inactive.

`CC=C(C)C=CC=C(C)C`: the AC50 is 23.4 µM (active) in assay [2], 6.5 µM (active) in assay [4] and 26.5 µM (active) in assay [5]. The outcome in assay [3], in assay [6] and in assay [10] was inactive.
